High-throughput results (PubChem)
Most compounds without a hit are left out; they make up all but 4.8% or so of the library.
hgDAF-12 ag: H. glycines DAF-12 receptor agonists, primary screen, cell-based, luminescence, HEK293, GAL4 fusion, UAS-luciferase | HEK293 GAL4-hgDAF12 UAS-luciferase reporter, agonist luminescence; normalized to butyrate control | activation, % at 6.8 µM | actives 1.8% (n = 370,000) | AID 687014, 2013;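 active means activation above a cutoff set at the mean of all screened compounds plus 3 SD, cut at about 10% in these data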;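 further: 0% = DMSO wells and 100% = sodium butyrate wells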
hcDAF12 agonist: H. contortus DAF-12 nuclear receptor activators, primary screen, cell-based, luminescence, HEK293, lit1-tk-luc reporter | HEK293 hcDAF-12 lit1-tk-luc reporter; 0% DMSO, 100% Δ7-dafachronic acid | activation, % at 6.8 µM | actives 1.4% (n = 370,000) | AID 652067, 2013;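 active means activation above the mean of all tested compounds plus 3 SD, cut at about 5.5% in these data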;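 further: 100% = response to 3 µM Δ7-dafachronic acid high control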
SMARCA2 act: SMARCA2 (BRM) function activators, primary screen, cell-based, luminescence, high throughput | MG213 cells, MMTV-luciferase reporter, dexamethasone, overnight | activation, % at 9.1 µM | actives 1% (n = 370,000); in the data active means activation above about 7.8%;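 further: 0% = vehicle wells and 100% = reference activator wells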
DAX1 inh-1: DAX1 (NR0B1) inhibitors on StAR promoter, primary screen, cell-based, luminescence, SF-1 (NR5A1), full-length DAX-1; HEK293T StAR-luciferase reporter, SF-1/DAX-1 repression relief; inhibition, % at 6.8 µM; actives 1.1% (n = 370,000);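 active means inhibition above the mean over all tested compounds plus 3 SD, cut at about 3.6% in these data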;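 further: 0% = DAX-1 cells with DMSO and 100% = cells lacking DAX-1 with DMSO; higher inhibition means more luminescence from relief of DAX-1 repression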
DAX1 inh-2: DAX1 (NR0B1) inhibitors, primary screen, cell-based, HEK293, Gal4-DAX1, luciferase luminescence. HEK293 Gal4-DAX1 luciferase reporter. inhibition, % at 6.75 µM. actives 0.99% (n = 340,000). Nuclear receptor subfamily 0 group B member 1 (Homo sapiens), P51843;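 active means inhibition above the mean over all tested compounds plus 3 SD, cut at about 4.2% in these data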;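 further: 0% = DAX1-transfected cells with DMSO and 100% = empty-vector control cells with DMSO; inhibition shows as a rise in luminescence from relieved DAX1 repression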
Target sequence (P51843 207-470 limits assumed): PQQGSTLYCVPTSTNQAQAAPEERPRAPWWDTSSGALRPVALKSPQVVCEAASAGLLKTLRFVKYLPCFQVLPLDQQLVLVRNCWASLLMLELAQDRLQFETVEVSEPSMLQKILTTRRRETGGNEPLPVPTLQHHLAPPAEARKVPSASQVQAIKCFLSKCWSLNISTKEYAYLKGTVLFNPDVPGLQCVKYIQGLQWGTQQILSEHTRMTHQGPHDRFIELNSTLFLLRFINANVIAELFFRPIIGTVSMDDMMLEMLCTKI
ssDAF12 agonist: S. stercoralis DAF-12 nuclear receptor activators, primary screen, cell-based, luminescence, HEK293, GRIP1 co-expression, lit1-tk-luc. activation, % at 6.8 µM. actives 1% (n = 370,000). Nuclear hormone receptor DAF-12 (Strongyloides stercoralis). HEK293 ssDAF-12/GRIP1 lit1-tk-luc reporter; % of 3 µM dafachronic acid response. AID 652126, 2013;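 active means activation above the mean over all tested compounds plus 3 SD, cut at about 0.9% in these data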;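 further: 0% = DMSO-only wells and 100% = 3 µM delta7-dafachronic acid wells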
* = called active by the depositor.

`Cc1cc2nc(C(C)(C)C)c(CC3CCCCC3)n2c(C)c1Br` gave hgDAF-12 ag 1, hcDAF12 agonist 1, SMARCA2 act -1, DAX1 inh-1 -2 and ssDAF12 agonist 0.
COc1ccc(S(=O)(=O)NC(=O)C2(C)CCN2C(=O)CC2CCCCC2)cc1OC (stereo not drawn) was read as hgDAF-12 ag 6, hcDAF12 agonist -1, SMARCA2 act -2, DAX1 inh-1 0 and ssDAF12 agonist -1.
Screening COc1cccc(/C=N/c2oc(-c3ccccc3)cc2C#N)c1O returned hgDAF-12 ag 1, hcDAF12 agonist -1, SMARCA2 act -2, DAX1 inh-1 0, DAX1 inh-2 1 and ssDAF12 agonist -1.
COc1ccccc1/C=C/C=N/NC(=O)c1cccs1 was read as hgDAF-12 ag 10, hcDAF12 agonist 2, SMARCA2 act 2, DAX1 inh-1 1, DAX1 inh-2 7.2* and ssDAF12 agonist 0.
`C=CCOc1ccc(/C=C(\C#N)C(=O)Nc2ccccn2)cc1OC` gave hgDAF-12 ag -1, hcDAF12 agonist -1, SMARCA2 act 3, DAX1 inh-1 0, DAX1 inh-2 4.7* and ssDAF12 agonist -1.
CCN(CC)CCOC(=O)c1ccc(NC(=O)CCCN2C(=O)/C(=C\c3cccs3)SC2=S)cc1 was read as hgDAF-12 ag -3, hcDAF12 agonist -1, SMARCA2 act 0, DAX1 inh-1 6.8*, DAX1 inh-2 1 and ssDAF12 agonist 0.
Screening Cc1cc(O)c(C(=O)/C=C/c2ccccc2)c(=O)o1 returned hgDAF-12 ag 2, hcDAF12 agonist 1, SMARCA2 act -2, DAX1 inh-1 0, DAX1 inh-2 0 and ssDAF12 agonist 0.
`COc1ccc(NC(=O)COc2ccc(C)cc2)c([N+](=O)[O-])c1` gave hgDAF-12 ag 3, hcDAF12 agonist 0, SMARCA2 act 5, DAX1 inh-1 0 and ssDAF12 agonist -1.
CNC(=O)c1cc2c(cn1)[nH]c1ccccc12 was read as hgDAF-12 ag 6, hcDAF12 agonist 1, SMARCA2 act 0, DAX1 inh-1 3.7*, DAX1 inh-2 1 and ssDAF12 agonist 0.
Screening COc1cccc(-c2nc3nc(C)cc(C)n3c2Nc2ccc3c(c2)OCCO3)c1 returned hgDAF-12 ag 10, hcDAF12 agonist 1, SMARCA2 act 1, DAX1 inh-1 1 and ssDAF12 agonist 0.
Screening CCc1ccccc1NC(=O)c1cc(-c2cccc(O)c2)on1 returned hgDAF-12 ag 11*, hcDAF12 agonist -2, SMARCA2 act -3, DAX1 inh-1 1, DAX1 inh-2 2 and ssDAF12 agonist -1.
`CC1(C(=O)NS(=O)(=O)c2ccccc2Cl)CCN1C(=O)Cc1cccc2ccccc12` (stereo not drawn) gave hgDAF-12 ag 2, hcDAF12 agonist 0, SMARCA2 act -3, DAX1 inh-1 1 and ssDAF12 agonist -1.
`O=C(O)c1nn(Cc2nc3ccccc3o2)c(=O)c2ccccc12` gave hgDAF-12 ag -1, hcDAF12 agonist 5.9*, SMARCA2 act 4, DAX1 inh-1 0, DAX1 inh-2 0 and ssDAF12 agonist 0.
For Clc1ccccc1OCc1nnc(-c2ccccc2)o1 the results were hgDAF-12 ag 13*, hcDAF12 agonist 2, SMARCA2 act 4, DAX1 inh-1 1, DAX1 inh-2 1 and ssDAF12 agonist -1.
For COc1ccc(NC(=O)NNC(=O)CCC(=O)Nc2ccccc2Cl)cc1 the results were hgDAF-12 ag 0, hcDAF12 agonist -1, SMARCA2 act -3, DAX1 inh-1 0, DAX1 inh-2 8.3* and ssDAF12 agonist -2.
Screening CCOc1ccc(N(C(C)C(=O)N2CCCCCC2)S(C)(=O)=O)cc1 (stereo not drawn) returned hgDAF-12 ag -3, hcDAF12 agonist -2, SMARCA2 act -2, DAX1 inh-1 0, DAX1 inh-2 4 and ssDAF12 agonist 1.5*.
`O=C1OCCC1Sc1nnc(-c2cccnc2)n1-c1ccccc1F` (stereo not drawn) gave hgDAF-12 ag 0, hcDAF12 agonist -1, SMARCA2 act -2, DAX1 inh-1 0 and ssDAF12 agonist -1.
`O=C(N/N=C1\CC(c2ccccc2)Oc2ccccc21)c1ccccn1` (stereo not drawn) gave hgDAF-12 ag 1, hcDAF12 agonist 4, SMARCA2 act 4, DAX1 inh-1 3.8*, DAX1 inh-2 0 and ssDAF12 agonist -1.
`CCC(=O)N=c1sc2cc(F)cc(F)c2n1C` gave hgDAF-12 ag 6, hcDAF12 agonist 6.1*, SMARCA2 act 1, DAX1 inh-1 -1, DAX1 inh-2 0 and ssDAF12 agonist 0.
`COC(=O)[C@@H]1C[C@@]2(c3ccccc3)c3ccccc3N(S(=O)(=O)c3ccccc3)[C@H]2N1C(=O)CNC1CCCCC1` gave hgDAF-12 ag 1, hcDAF12 agonist -1, SMARCA2 act -4, DAX1 inh-1 0 and ssDAF12 agonist -1.
Screening COc1ccc(Cl)cc1NC(=O)CN(C)C(=O)CCCNC(=O)c1ccc(Cl)cc1 returned hgDAF-12 ag 1, hcDAF12 agonist 0, SMARCA2 act 2, DAX1 inh-1 -1, DAX1 inh-2 0 and ssDAF12 agonist 0.
Oc1ccc2ccccc2c1C=NNc1ccccn1 was read as hgDAF-12 ag 2, hcDAF12 agonist 6.0*, SMARCA2 act 1, DAX1 inh-1 -4, DAX1 inh-2 0 and ssDAF12 agonist 2.0*.
Screening Cc1cc(C(=O)COC(=O)c2n[nH]c3ccccc23)c(C)n1C returned hgDAF-12 ag 17*, hcDAF12 agonist 8.1*, SMARCA2 act 5, DAX1 inh-1 4.5*, DAX1 inh-2 2 and ssDAF12 agonist 1.2*.
`O=C(Cc1ccc(NC(=O)C2CCN(C(=O)C3CCC3)CC2)cc1)Nc1cccc(C(=O)N2CCCCC2)c1` gave hgDAF-12 ag 4, hcDAF12 agonist 1, SMARCA2 act 0, DAX1 inh-1 0, DAX1 inh-2 0 and ssDAF12 agonist -1.
`COc1ccc(Cc2c(C(C)(C)C)nc3ccc(C)cn23)c(C)c1` gave hgDAF-12 ag -2, hcDAF12 agonist 0, SMARCA2 act -4, DAX1 inh-1 0 and ssDAF12 agonist -1.
